# HepG2 viability – kills HepG2 cells in TGF-b inhibitor counter-screen | HepG2 CAGA-GFP viability, ATP luminescence, 18 h | Potency, µM (doses to about 46.1 µM), usual class: cytotoxic | actives 0.76% (n = 410,000)
#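 CellTiter-Glo luminescence gave cytotoxicity after 18 hours at 37 degrees C. The cells were HepG2 CAGA-GFP in 1% FBS DMEM, stimulated with 500 pg/mL TGF-beta after compound addition. %Activity was normalised to no-cell wells (complete cell-killing) and DMSO (no toxicity), and curves were fitted and classified.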
# ATXN2 expr inh – ATXN2 expression inhibition. Potency, µM (highest dose often 57 µM), actives largely listed as inhibitors. AID 1745845. HEK-293 ATXN2-luciferase reporter, luminescence, 24 h. actives 0.72% (n = 360,000); note: nearly all actives have a fitted effect of over 55% in size
#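 ATXN2-luciferase reporter cells (luciferase flanked by upstream and downstream ATXN2 gene portions) were treated 24 h at 37 °C with compounds at up to 57 uM. SteadyGlo luminescence gave expression; GF-AFC fluorescence gave viability.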
# KB-V1 MDR tox – kills drug-selected multidrug resistant KB-V1 cells | Potency, µM (series often up to 46.1 µM), actives largely listed as cytotoxic | actives 3.4% (n = 400,000) | AID 1347076 | KB-V1 MDR cells viability, CellTiter-Glo, 72 h; note: nearly all actives have a fitted effect of over 60% in size
#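 qHTS viability screen in drug-selected KB-V1 MDR cells: 72 h compound treatment at 37 degrees C, ATP luminescence end point.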
# TGFb inhibitor – inhibitors of TGF-b signaling | actives 1.2% (n = 410,000) | Potency, µM (highest dose often 46.1 µM), most hits filed as inhibitors | HepG2 CAGA-GFP TGF-b/SMAD3 reporter, GFP fluorescence, 18 h; TGF-beta stimulated, 500 pg/mL final; note: nearly all actives have a fitted effect of over 65% in size
#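 HEPG2 CAGA-GFP cells (1000/well, DMEM with 1% FBS) were pre-incubated 2 h at 37 degrees C, given compound by pin tool, then stimulated with TGF-beta at 500 pg/mL final for 18 h before per-cell GFP fluorescence imaging.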
# ATXN viability – reduces viability in counter-screen for ATXN expression inhibitors; S2 cells (HEK-293 line with an ATXN2-luciferase reporter) viability, CellTiter-Fluor protease fluorescence, 24 h; Potency, µM (top dose mostly 56.7 µM), most hits filed as cytotoxic; actives 0.49% (n = 400,000); AID 651635; note: nearly all actives have a fitted effect of over 40% in size
# KB-3-1 cytotox – kills parental KB-3-1 adenocarcinoma cells | KB-3-1 viability, CellTiter-Glo ATP luminescence, 72 h | Potency, µM (titrated, usually from 46.1 µM), most hits filed as cytotoxic | actives 1.4% (n = 400,000); note: nearly all actives have a fitted effect of over 60% in size
#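 Screening of KB-3-1 cells (DMEM, 10% FBS, phenol-red free) ran from lowest to highest compound concentration; after 72 h at 37 °C viability was read luminescently and curves fitted.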
# A number is an active result; – = inactive; ? = inconclusive; · = no result given; ! = not active in a repeat. Hits are enriched below; roughly 5.9% of the tested compounds scored in any of these assays. Calls come from the whole dose curve; as a rule, active = well fitted curve in the direction sought with a large enough effect; inconclusive = small, poorly fitted or top-dose-only effect, or another doubt; inactive = no such curve, though single readings can be large; an effect the other way counts as inactive or inconclusive.
SMILES,HepG2 viability,ATXN2 expr inh,KB-V1 MDR tox,TGFb inhibitor,ATXN viability,KB-3-1 cytotox
N#C/C(=C(/O)c1cc2ccccc2o1)c1nc2ccccc2s1,–,–,?,?,–,20.6µM
COc1cc(/C=N/OCC(=O)NC2CCCCC2C)ccc1OCc1ccc(Cl)cc1 (stereo not drawn),–,–,8.2µM,?,–,?
Cc1ccc(-n2c(=O)[nH]c3c(C(N)=O)nc(C(C)C)nc32)cc1,–,–,–,–,–,–
Cc1cccc(NC(=S)N=Nc2c(O)n(C)c3ccc(S(=O)(=O)N4CCOCC4)cc23)c1,–,–,0.731µM,–,?,?
COc1ccccc1OCc1nc(-c2cccc(C)c2)no1,–,–,–,–,–,–
COc1cccc2c1C1COC3C4CC(C(=O)O)C(C(C2)N13)N4C (stereo not drawn),–,11µM,16µM,?,?,?
Cc1ccc(-n2ncc3c(=O)n(CC(=O)N4CCN(c5ccccc5)CC4)cnc32)cc1,–,–,?,–,–,–
COc1ccc(/C=C2\SC(=O)N(CCNC(=O)Cc3coc4cc(OC)ccc34)C2=O)cc1,–,–,5.8µM,?,–,?
COc1ccc(-c2ccc(CCC(=O)O)n2-c2ccccc2O)cc1,–,–,–,?,?,?
COc1ccc(NC(=O)c2nnn(Cc3nc(-c4cc(OC)c(OC)c(OC)c4)oc3C)c2C)cc1,–,–,?,–,–,–
Cc1cc(C(=O)NCC2CCC3(CCN(Cc4cccc(F)c4F)CC3)O2)n(C)n1 (stereo not drawn),·,·,·,·,–,·
O=C(CSCc1nc2ccccc2[nH]1)N1CCN(c2ccc(F)cc2)CC1,–,–,–,–,–,–
O=C(NCCN1C(=O)S/C(=C\c2ccc(OC(F)F)cc2)C1=O)c1cnccn1,–,–,8.2µM,–,?,5.8µM
COC(=O)NC(=S)Nc1ccc(Oc2ccc(Cl)cc2Cl)c(Cl)c1,–,–,?,–,?,15µM
CCOC(=O)Cn1c(=O)n(C2CCCCC2)c2nc(-c3ccc(OC)cc3)nc(C(N)=O)c21,–,–,–,–,–,?
CCCCCCCCCCCCCCCC[n+]1ccc(/C=C/c2c[nH]c3ccccc23)cc1,–,·,?,–,·,12µM
Cc1cc(C)c2c(CC(=O)Nc3ccc(S(=O)(=O)Nc4ncccn4)cc3)coc2c1,–,–,–,–,–,–
O=[N+]([O-])c1cc(Cl)c2cccnc2c1O,–,?,?,?,?,?
COc1ccc(Nc2oc(-c3ccc(COc4cccc(C)c4)o3)nc2C#N)cc1,–,–,?,–,?,–
COc1ccc(C(=O)Nc2ncc(C)s2)cc1S(=O)(=O)N1CCOCC1,–,–,?,–,–,?
CCC(=O)N1N=C(c2ccc(C)o2)CC1c1ccc(N(C)C)cc1 (stereo not drawn),7.08µM,–,–,–,–,–
CC(=O)/C=C/c1ccc2c(c1)S(=O)(=O)N(C1CCCC1)[C@H]2CC(C)=O,10µM,·,18.4µM,7.08µM,·,?
CCCc1nc2cccnc2n1C1CCN(C(=O)Cn2nccc2C)CC1,·,·,·,·,–,·
CC1(Cc2ccccc2OC(F)(F)F)C(=O)Nc2ccc(S(=O)(=O)NC3CCCCC3)cc21 (stereo not drawn),–,?,–,12.6µM,?,–
O=C(c1ccccc1)c1ccc(OCC(O)CNCc2cccc(Cl)c2)cc1 (stereo not drawn),11µM,–,–,?,–,–
O=C(NCCCN1CCCCCC1)c1ccc2c(c1)sc1nc(-c3ccccc3)cn12,16µM,·,·,?,·,·
Cc1ccc(-n2nc3c(=O)n(CC(=O)c4ccc(F)cc4)nc(C)c3c2C)cc1,–,–,2.9µM,–,–,–
CC(C)(C)OC(=O)N1CCc2nc(N3CCN(c4ncccn4)CC3)ncc2C1,–,–,–,–,–,–

# Screens as filed in PubChem BioAssay.
